This note sets out measurements from PubChem BioAssay.

For one assay, the target named is Albumin (Bos taurus) (UniProt P02769). The assay can be described thus: compounds binding labelled BSA control protein – biochemical, small-molecule microarray, Alexa647 label, 635/667 nm fluorescence, artefact control for SMM control protein annotation, profiling panel (AID 1118).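 Also: score merges 667 nm emission intensity and signal-to-noise per printed compound spot.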 As to conditions: BSA-A647 binding, fluorescence 635 nm, higher = more signal.
Chain of Albumin (Bos taurus) (P02769 whole entry, looked up): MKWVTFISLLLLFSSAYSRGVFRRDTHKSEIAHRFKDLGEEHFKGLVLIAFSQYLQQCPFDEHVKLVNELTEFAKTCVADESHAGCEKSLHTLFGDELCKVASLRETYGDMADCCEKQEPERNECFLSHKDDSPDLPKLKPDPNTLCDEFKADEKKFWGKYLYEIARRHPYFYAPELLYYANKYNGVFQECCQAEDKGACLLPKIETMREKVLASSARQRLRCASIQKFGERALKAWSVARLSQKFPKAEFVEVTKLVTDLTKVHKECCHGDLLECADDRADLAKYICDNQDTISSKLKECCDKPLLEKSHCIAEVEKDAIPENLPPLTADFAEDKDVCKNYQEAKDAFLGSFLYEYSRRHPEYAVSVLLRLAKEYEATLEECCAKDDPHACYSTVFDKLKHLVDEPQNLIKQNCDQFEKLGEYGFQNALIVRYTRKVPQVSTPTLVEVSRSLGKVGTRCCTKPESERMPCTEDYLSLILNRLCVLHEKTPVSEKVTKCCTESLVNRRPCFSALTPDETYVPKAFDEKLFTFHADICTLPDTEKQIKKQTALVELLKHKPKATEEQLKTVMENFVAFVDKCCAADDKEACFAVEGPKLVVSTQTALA
Assay [1] can be described thus: probe aXIP binding to arrayed compounds – biochemical, NeuroSMM set, 635/667 nm fluorescence, primary screen (AID 1119).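 Also: probe is the protein aXip251-270 applied at 1 µg/mL to compound-printed slides; binding of probe to printed compounds measured as 667 nm fluorescence plus signal to noise.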 As to conditions: small-molecule microarray, higher = more signal, called active from +8 up or from −8 down.
A short description of assay [2]: probe aNOTCH3 binding on compound microarray – biochemical, small-molecule microarray, 635/667 nm fluorescence, primary screen (AID 1120).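 Also: probe is a biotin-tagged antibody raised against NOTCH3 rather than NOTCH3 protein; score merges spot fluorescence near 667 nm with spot signal to noise.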 The conditions noted are these: higher = more signal.
Assay [3] is described as follows: probe aNOTCH2 binding on compound microarray – biochemical, small-molecule microarray, 635/667 nm fluorescence, primary screen (AID 1121).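 Also: score merges feature fluorescence read at 667 nm with its signal to noise.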 As to conditions: higher = more signal.
Assay [4] deals with Carbonic anhydrase 2 (Homo sapiens) (UniProt P00918). The assay can be described thus: compounds binding carbonic anhydrase 2 – biochemical, small-molecule microarray, Alexa647-labelled CAII, profiling panel (AID 1122). The conditions noted are these: CAII-A647 binding fluorescence, higher = more signal.
Assay [5] in a line: COS7 lysate on small-molecule microarray, probe aHis, 635 nm (AID 1123).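 Also: z-score combines 667nm fluorescence intensity with signal-to-noise per printed compound spot.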 As to conditions: COS7 cell lysate, fluorescence, higher = more signal.
The nature of assay [6]: probe aLAP1 signal on lysate-treated microarray – cell lysate, small-molecule microarray, COS7 lysate, primary screen (AID 1124).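 Also: lysate comes from COS7 cells expressing LAP1 and is applied at 0.3 µg/mL; score merges spot fluorescence near 667 nm with signal-to-noise over triplicate slides.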 As to conditions: probe aLAP1, fluorescence, higher = more signal.
Another assay deals with Sam68 (KHDRBS1). The assay can be described thus: compounds binding KHDRBS1 protein – biochemical, small-molecule microarray, 635 nm fluorescence, primary screen (AID 1125).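 Also: score merges 667 nm channel intensity with signal to noise over triplicate slides.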 As to conditions: higher = more signal.
Assay [7] concerns Chordin-like protein 2 (CHRDL2). The assay can be described thus: compounds binding chordin-like 2 – biochemical, small-molecule microarray, 635 nm fluorescence, primary screen (AID 1126).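 Also: printed compound slides probed with Chrdl2 protein at 4 µg/mL for 1 h at 4 C; score merges 667 nm emission intensity with signal to noise over three replicate slides.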 As to conditions: fluorescence 635 nm, higher = more signal.
For assay [8], the target named is Concanavalin-A (Canavalia ensiformis) (UniProt P02866). The assay can be described thus: compounds binding concanavalin A lectin – biochemical, small-molecule microarray, Alexa647 label, 635 nm, artefact control for SMM control protein annotation, primary screen (AID 1127).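 Also: z combines 667 nm emission intensity with signal-to-noise across three replicate slides.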 As to conditions: ConA-A647 binding fluorescence, higher = more signal.
Chain of Concanavalin-A (Canavalia ensiformis) (P02866 whole entry, looked up): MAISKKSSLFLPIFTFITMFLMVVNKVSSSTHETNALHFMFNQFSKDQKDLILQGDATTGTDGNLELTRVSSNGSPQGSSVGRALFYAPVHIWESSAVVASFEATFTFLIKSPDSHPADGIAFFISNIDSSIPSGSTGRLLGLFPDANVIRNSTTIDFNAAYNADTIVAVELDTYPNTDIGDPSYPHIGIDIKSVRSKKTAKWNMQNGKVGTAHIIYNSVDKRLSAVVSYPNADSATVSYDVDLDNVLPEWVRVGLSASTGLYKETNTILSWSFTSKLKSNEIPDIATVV

Activity calls are given as the source filed them.

`CCN1C(=O)[C@H]2[C@H]3[C@H](O)[C@H](O)CC(=NOCc4ccccc4)[C@@H]3CC[C@H]2C1=O`: the composite z-score with Albumin (Bos taurus) is -0.0633; in assay [2], 0.302; in assay [3], -0.186; in [4], 0.0453; in assay [5], 0.37; in [6], 1.74. Also, the composite z-score came out at 0.598 with Sam68 (KHDRBS1), 0.589 in assay [7] and 0.7 in assay [8]. The composite Z-score in assay [1] was 1.92 (inactive).
In the case of `COc1ccc(O[C@H]2C=C[C@@H](c3ccccc3)O[C@@H]2CON=C[C@@H](C)[C@H](OCc2ccccc2)C(C)C)cc1`, the composite z-score in the assay with Albumin (Bos taurus) is -0.136; in assay [2] it was -0.245; in assay [3] it was -0.198; in [4] it was -0.89; in assay [5], -0.53; in assay [6] it was -0.419. In addition, the values for the composite z-score (with Sam68 (KHDRBS1); in assay [7]; in assay [8]) were -1.67, -0.163 and -0.409, respectively. Moreover, in [1], the composite Z-score was -0.236 (inactive).
For `O=C1[C@H]2[C@H]3[C@H](O)[C@H](O)CC(=NOCc4ccccc4)[C@H]3CC[C@H]2C(=O)N1c1cccc(Oc2ccccc2)c1`, the composite z-score was 0.442 in the assay with Albumin (Bos taurus); 0.0793 in [2]; -0.161 in assay [3]; 0.144 in assay [4]; 1.14 in assay [5]; 0.229 in assay [6]. Moreover, the composite z-score is 1.05 in the assay on Sam68 (KHDRBS1), -0.0086 in assay [7] and 0.707 in [8]. Moreover, in assay [1], the composite Z-score was -0.171 (inactive).
Consider `Cc1ccc(S(=O)(=O)N[C@@H]2COC(=O)[C@H](C)COC(=O)CC=C[C@H]2C)cc1`, for which the composite z-score with Albumin (Bos taurus) was -0.601; in assay [2], -0.224; in assay [3], -0.0817; in [4], -0.271; in assay [5], -0.32; in assay [6], -0.7. Further, the composite z-score in the assay with Sam68 (KHDRBS1) was 0.0715; in [7], 1.23; in assay [8], -0.0405. In addition, in assay [1], the composite Z-score was -0.186 (inactive).
Take `COc1ccc(CCNC(=O)[C@@H]2c3ccccc3C(=O)N(c3ccc(C)cn3)[C@H]2c2ccc(CO)cc2)cc1`: the composite z-score with Albumin (Bos taurus) is 0.45; in [2], -0.406; in assay [3], -0.0959; in assay [4] it was 0.77; in [5], 1.5; in [6], 0.539. The composite z-score is -0.121 in the assay on Sam68 (KHDRBS1), -1.76 in assay [7] and -1.45 in assay [8]. In addition, the composite Z-score in assay [1] is 0.378 (inactive).
As for `C[C@H]1CC[C@@H](C(=O)O)N[C@@H]1c1ccc(C#CCN(C)C)cc1`, the composite z-score was -0.0169 in the assay with Albumin (Bos taurus); 0.0556 in assay [2]; -0.149 in [3]; 0.37 in assay [4]; -0.144 in assay [5]; -0.0228 in [6]. In addition, the composite z-score in the assay with Sam68 (KHDRBS1) was -0.331; in [7] it was 0.591; in assay [8], 0.574. Also, the composite Z-score in assay [1] is 0.26 (inactive).
Regarding `CC(C)[Si]1(C(C)C)O[C@@H](c2ccccc2)c2cc(C3CC3)nc(-c3ccccc3)c21`, the composite z-score was 0.23 in the assay with Albumin (Bos taurus); -0.16 in [2]; -0.102 in assay [3]; -0.169 in assay [4]; 0.423 in assay [5]; 0.202 in assay [6]. The composite z-score in the assay with Sam68 (KHDRBS1) is -0.308; in assay [7] it was 0.324; in assay [8], -0.77. Besides, the composite Z-score in assay [1] was -0.773 (inactive).
With `COCCCNC(=O)[C@@]1(CCS(=O)(=O)c2ccccc2)N=C(c2ccc(OCCCO)cc2)O[C@H]1c1ccccc1`, the composite z-score with Albumin (Bos taurus) came out at 0.533; in assay [2] it was 0.303; in [3] it was 0.529; in assay [4] it was 0.577; in assay [5], 3; in [6] it was 1.01. Also, the composite z-score in the assay with Sam68 (KHDRBS1) was 1.31; in assay [7], -0.0021; in [8] it was 0.261. Moreover, in assay [1], the composite Z-score was 0.164 (inactive).
For the compound `COC(=O)[C@H](C)NC(=O)CCC1CC(OC(=O)NCc2ccc3c(c2)OCO3)CC2(CCCC(COC(=O)NCCOc3ccccc3)O2)O1` (stereo not given in full), the composite z-score in the assay with Albumin (Bos taurus) is 0.469; in assay [2], 0.14; in assay [3], -0.0889; in assay [4], 0.356; in [5] it was 0.508; in [6], 0.114. Moreover, the composite z-score amounted to 1.3 in the assay on Sam68 (KHDRBS1), 0.344 in assay [7] and 0.906 in assay [8]. Further, the composite Z-score in [1] is 0.794 (inactive).
On to `COc1ccc(-c2nc3c(c4c2C[C@H](C)OC4)CN(CCC(C)C)CC3)cc1`, for which the composite z-score with Albumin (Bos taurus) is 0.556; in assay [2] it was -0.166; in assay [3], -0.0167; in assay [4], 0.441; in assay [5], 0.455; in [6] it was -0.177. The values for the composite z-score (in the assay on Sam68 (KHDRBS1); in assay [7]; in [8]) were 1.23, 0.348 and 0.928, respectively. Moreover, in [1], the composite Z-score was 0.292 (inactive).
As to `Cc1cc2c(c(=O)o1)[C@H](O)[C@H]1O[C@H]1C2=O`, the composite z-score with Albumin (Bos taurus) was -1.02; in [2], 0.255; in assay [3] it was -0.0076; in [4], 0.0024; in assay [5], -0.682; in assay [6] it was -0.106. Also, the composite z-score with Sam68 (KHDRBS1) is -0.333; in assay [7], 0.26; in assay [8], -0.0383. In [1], the composite Z-score was -0.18 (inactive).
`COC(=O)CC1OC1[C@H](C)[C@@H](OC)C(C)C` (stereo not given in full): the composite z-score was -0.294 with Albumin (Bos taurus); -0.0647 in assay [2]; -0.124 in [3]; 0.232 in assay [4]; -0.64 in assay [5]; 0.229 in assay [6]. Further, the composite z-score in the assay with Sam68 (KHDRBS1) is -0.22; in assay [7], 1.03; in [8], -0.321. Besides, in assay [1], the composite Z-score was 0.406 (inactive).
In the case of `CC(C)[C@H](NC(=O)OC(C)(C)C)[C@@H](O)CC(=O)OC(C)(C)C`, the composite z-score is -0.493 with Albumin (Bos taurus); -0.235 in [2]; -0.144 in assay [3]; -0.602 in assay [4]; -0.361 in assay [5]; -0.202 in [6]. For the same compound, the composite z-score in the assay on Sam68 (KHDRBS1) was -1.73; in assay [7], -0.646; in assay [8] it was -0.744. In addition, the composite Z-score in assay [1] is 0.0831 (inactive).
